Source: PubChem (National Center for Advancing Translational Sciences (NCATS))
Sampled rows, rich in hits. Any-hit rate of the full collection: about 21%.
DT40 TDP1 no CPT – qHTS for Inhibitors of human tyrosyl-DNA phosphodiesterase 1 (TDP1): qHTS in cells in absence of CPT; Potency, µM (series often up to 46.2 µM), usual class: inhibitors; 15% of 420,000 active; DT40 Tdp1-/- hTDP1 cells, no CPT, ATP luminescence, 48 h; further: nearly all actives have a fitted effect of over 55% in size
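Readout: luminescence from CellTiter-Glo after 30 min in the dark at RT. Cells: DT40 Tdp1-/- with stable hTDP1, 400/well. Exposure: compounds alone, ≥48 hr, 37 °C.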
D3 ag – qHTS of D3 Dopamine Receptor Agonist: qHTS | D3R DiscoveRx beta-arrestin cells, luminescence, 90 min | max activation, % | 0.58% of 410,000 active | AID 652048, 2013; in the data active means max activation above about 30%
Target sequence (P35462 whole entry, looked up): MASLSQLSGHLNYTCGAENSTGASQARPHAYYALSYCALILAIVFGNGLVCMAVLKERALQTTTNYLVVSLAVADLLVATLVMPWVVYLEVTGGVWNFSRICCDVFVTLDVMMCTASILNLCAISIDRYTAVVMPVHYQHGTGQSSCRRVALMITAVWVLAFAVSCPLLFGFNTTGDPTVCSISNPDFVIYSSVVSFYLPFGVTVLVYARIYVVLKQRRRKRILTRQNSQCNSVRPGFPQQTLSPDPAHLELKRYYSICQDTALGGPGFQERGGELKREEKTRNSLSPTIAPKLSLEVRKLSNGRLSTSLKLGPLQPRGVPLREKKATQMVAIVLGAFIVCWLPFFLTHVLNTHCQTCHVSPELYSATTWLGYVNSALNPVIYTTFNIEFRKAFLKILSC
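Cells at 1500/well, incubated overnight, then treated with pinned compounds (dopamine as control) for 90 min at 37 degrees C. DiscoveRx reagent added for 30 - 60 minutes at room temperature; luminescence read.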
ClpP mod – qHTS Assay for Activators of ClpP; AID 651965, 2013; purified B. subtilis ClpP, FRET peptide cleavage, 20 min; 1.9% of 340,000 active; Potency, µM (series often up to 57.5 µM); active means well fitted falling curve with a large enough effect; inconclusive means small, poorly fitted or top-dose-only effect; inactive means no such curve, though single readings can be large or run the other way; further: the source files actives as falling curves though it sought activators and does not explain the sign; nearly all actives have a fitted effect of over 65% in size
Target sequence (P80244 whole entry, looked up): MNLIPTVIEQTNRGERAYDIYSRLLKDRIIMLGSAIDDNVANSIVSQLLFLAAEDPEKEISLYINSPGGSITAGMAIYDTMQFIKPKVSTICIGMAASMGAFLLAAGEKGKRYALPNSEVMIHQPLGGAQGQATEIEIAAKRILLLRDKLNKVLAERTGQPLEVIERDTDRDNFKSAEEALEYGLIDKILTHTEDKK
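Purified B. subtilis ClpP, 10 microg/mL final in Tris/HCl pH8 with KCl, BSA, glycerol and Tween-20, cleaved an Abz/nitrotyrosine-quenched decapeptide. Fluorescence (ex 320, em 430) was read at 0 and 20 min at room temperature. Delta was normalized to 5.8 microM ADEP and DMSO/no-enzyme controls.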
D3 antag – qHTS of D3 Dopamine Receptor Antagonist: qHTS; D(3) dopamine receptor (Homo sapiens), P35462; D3R cells, DiscoveRx beta-arrestin luminescence, antagonist mode; stronger effect = lower value; max response, negative = inhibition, %; 2.5% of 360,000 active; in the data active means max response below about -50%; inconclusive means no clear call, values can overlap the other calls
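Cells expressing the human receptor were seeded at 1500 cells/well, incubated overnight at 37 degrees C in 5% CO2, then exposed to library compounds with dopamine controls for 90 minutes at 37 degrees C before luminescent detection.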
TDP1 cell CPT – qHTS for Inhibitors of human tyrosyl-DNA phosphodiesterase 1 (TDP1): qHTS in cells in presence of CPT; chicken DT40 Tdp1-/-;hTDP1 cells + 20 nM CPT, ATP luminescence, 48 h; Potency, µM (series often up to 46.2 µM), actives largely listed as inhibitors; AID 686979, 2013; 12% of 420,000 active; further: nearly all actives have a fitted effect of over 55% in size
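Chicken DT40 Tdp1-/- cells complemented with human TDP1, 400 cells/well, exposed to compounds plus 20 nM camptothecin for at least 48 h at 37 C; viability read as ATP content by CellTiter-Glo luminescence.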
IL-1B inflam inh – qHTS for Inhibitors of Inflammasome Signaling: IL-1-beta AlphaLISA Primary Screen; activity change, % at 57.5 µM; AID 743279, 2014; THP-1 LPS/ATP IL-1B secretion, AlphaLISA, 16 h; stronger effect = lower value; 4.7% of 360,000 active; in the data active means activity change below about -50%; inconclusive means mostly about -30% to -49%
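Secreted IL-1B measured by AlphaLISA bead assay after 16 h compound exposure of THP-1 cells; compounds (final up to 57.5 uM) added 1 h before LPS (250 ng/mL) and ATP (1.25 mM) stimulation; lower signal means less secretion.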
Each line names hits and unclear results; the compound was inactive in the other large screens. Unless noted, the call rests on the fitted dose curve; in most records, active means well fitted inhibition curve with a large enough effect; inconclusive means small, poorly fitted or top-dose-only effect; inactive means flat fitted curve, though single readings scatter.

CC(=O)c1cccc(NS(=O)(=O)c2ccc3c(c2)N(C(C)=O)CCO3)c1	DT40 TDP1 no CPT 21µM, TDP1 cell CPT inconclusive
Oc1ccc(NCc2ccc(OCc3ccccc3)cc2)cc1	DT40 TDP1 no CPT 12µM, TDP1 cell CPT 6.5µM
COc1ccc(CN(CCCN)c2ccc(Br)cn2)cc1	DT40 TDP1 no CPT 11µM, TDP1 cell CPT inconclusive (no result: D3 ag, D3 antag, IL-1B inflam inh)
COc1ccc(CC(=S)NCCc2ccccc2)cc1	DT40 TDP1 no CPT inconclusive
O=C(COC(=O)C1C2CC3OC(=O)C1C3C2)Nc1ccc(Cl)cc1 (centres undefined)	none (no result: ClpP mod)
Nc1ncnc2c1ncn2C1C=C(CO)C(O)C1O (centres undefined)	DT40 TDP1 no CPT 0.164µM, TDP1 cell CPT 0.0366µM
CCn1c(SCC(=O)Nc2ccc(C(C)=O)cc2)nc2nc3c(cc2c1=O)CCCC3	DT40 TDP1 no CPT inconclusive, D3 ag 30, TDP1 cell CPT inconclusive, IL-1B inflam inh -55
O=[N+]([O-])c1nn(-c2ccccc2)n(O)c1=NC1CCN(Cc2ccccc2)CC1	DT40 TDP1 no CPT 9.2µM, TDP1 cell CPT 3.3µM, IL-1B inflam inh inconclusive (no result: ClpP mod)
Cc1c(-c2ccccc2)oc2c(C(=O)N3CCN(c4ccc([N+](=O)[O-])cc4)CC3)cccc2c1=O	DT40 TDP1 no CPT 21µM, TDP1 cell CPT 16µM
CCCCOc1ccc(N(CC(=O)NCc2ccccc2)C(=O)c2csnn2)cc1	DT40 TDP1 no CPT 16µM, TDP1 cell CPT inconclusive (no result: ClpP mod)
Nc1c(S(=O)(=O)c2cccs2)c2nc3ccccc3nc2n1Cc1ccc2c(c1)OCO2	DT40 TDP1 no CPT inconclusive, ClpP mod 14µM, TDP1 cell CPT inconclusive, IL-1B inflam inh -67
COC(=O)c1ccc(NC(=O)CCc2c(C)nc3c(c2C)c(=O)n(C)c(=O)n3C)cc1	none (no result: D3 antag, IL-1B inflam inh)
Cc1cc(C)c2nc(-c3ccccc3)ccc2c1	none
O=C(CSc1nc2cc(Cl)ccc2s1)NC(=O)NCc1ccco1	DT40 TDP1 no CPT inconclusive
O=C(O)Cc1sc(Nc2ccccc2Cl)nc1-c1ccccc1	none (no result: D3 antag, IL-1B inflam inh)
O=C(C[C@H]1C/C=C\C[C@H](Cc2ccc(F)cc2)C(=O)O[C@@H](c2ccccc2)CNC1=O)NCCO	DT40 TDP1 no CPT inconclusive, D3 antag inconclusive, TDP1 cell CPT inconclusive
c1ccc(-c2nc(-c3ccccn3)nc(-c3ccccn3)n2)nc1	DT40 TDP1 no CPT 14.6µM, TDP1 cell CPT inconclusive
Cc1cc(C(=O)N/N=C/c2ccc(C)o2)c2ccccc2n1	DT40 TDP1 no CPT 1.3µM, TDP1 cell CPT 1.46µM
S=c1[nH]nc(-c2cc(-c3ccsc3)n[nH]2)n1-c1cccc2ccccc12	DT40 TDP1 no CPT 29µM, TDP1 cell CPT inconclusive (no result: ClpP mod)
CC(C)C[C@H](NC(=O)[C@@H](O)[C@H](N)Cc1ccccc1)C(=O)O	DT40 TDP1 no CPT 22µM (no result: D3 ag, ClpP mod, D3 antag, IL-1B inflam inh)
CCCC[C@@H]1CNC(=S)N1CCc1cccc(F)c1	DT40 TDP1 no CPT inconclusive
Cc1nc(Nc2nc(-c3ccccc3)cc(=O)[nH]2)nc2ccccc12	DT40 TDP1 no CPT 16µM, TDP1 cell CPT 21µM, IL-1B inflam inh -65
CCOC(=O)/C(C)=N/NC(=O)c1ccc([N+](=O)[O-])cc1	none (no result: ClpP mod)
COCc1cc(N2CCOCC2)nc(-c2ccccc2)n1	DT40 TDP1 no CPT inconclusive, TDP1 cell CPT 23µM, IL-1B inflam inh inconclusive (no result: ClpP mod)
Cc1nc(Sc2ccccc2)c(C#N)c(C)c1[N+](=O)[O-]	DT40 TDP1 no CPT 16µM, TDP1 cell CPT inconclusive (no result: ClpP mod, IL-1B inflam inh)
CCN1C(=O)N(c2cccc3ccccc23)C(C)=CC1(C)C	DT40 TDP1 no CPT 23µM, TDP1 cell CPT inconclusive
COc1ccc(CNC(=O)C(c2ccc(C)o2)N(C(=O)c2snc(C(N)=O)c2N)c2ccccc2OC)cc1 (centres undefined)	TDP1 cell CPT inconclusive (no result: ClpP mod)
CCN1CCN(C(=O)c2cnn3c(C(F)F)cc(-c4ccc(C)cc4)nc23)CC1	DT40 TDP1 no CPT inconclusive, D3 antag -56, IL-1B inflam inh inconclusive
CN1C(=O)/C(=N\OC(=O)c2ccccc2Cl)c2ccccc21	DT40 TDP1 no CPT 23µM, TDP1 cell CPT 23µM
Cc1ccc(S(=O)(=O)/N=C2/NC(=O)/C(=C\c3cc(Br)cc(Br)c3O)S2)cc1	D3 antag -53
CC1CC[C@@]2(OC1)OC1CC3C4CC=C5CC(O)CC[C@@]5(C)C4CC[C@]3(C)C1C2C (some centres undefined)	none (no result: D3 ag, ClpP mod, D3 antag, IL-1B inflam inh)
CCOc1cc(C(=O)Oc2cc(C)[nH]c(=O)c2[N+](=O)[O-])cc(OCC)c1OCC	none
COc1ccc(NC(=O)COC(=O)Cn2cnc3ccccc3c2=O)c(OC)c1	none
CCn1c(CNc2ccc(C)cc2C)nnc1SCC(=O)N1CCCc2ccccc21	DT40 TDP1 no CPT inconclusive, TDP1 cell CPT 10µM
Nc1nc(N)nc(-c2ccccn2)n1	none
CCN(CC)c1ccc(/C=N/NC(=O)c2ccco2)cc1	DT40 TDP1 no CPT 3.3µM, TDP1 cell CPT inconclusive
NC(=O)c1ccc(NC(=O)COC(=O)C2(c3cccc(F)c3)CCCC2)cc1	DT40 TDP1 no CPT 25.9µM, TDP1 cell CPT inconclusive
O=C(CCNS(=O)(=O)c1ccc(Br)cc1)N1CCN(c2ccccc2O)CC1	DT40 TDP1 no CPT inconclusive, TDP1 cell CPT inconclusive (no result: ClpP mod)
O=C(C[N+]1(CC#Cc2ccccc2)CCCCC1)c1ccc(Cl)cc1	DT40 TDP1 no CPT 3.7µM, TDP1 cell CPT 12µM, IL-1B inflam inh -57
CC(C)c1ccc(OCc2ccc(C(=O)N3CCN(c4ccccn4)CC3)cc2)cc1	DT40 TDP1 no CPT 21µM, TDP1 cell CPT inconclusive
CCCS(=O)(=O)NC(=O)C1(C)CCCN(C(=O)c2cc(C)nn2C(C)(C)C)C1 (centres undefined)	none
CCCOC(=O)c1c(-c2ccccc2)nc(CC)c(C(=O)SCC)c1CCC	DT40 TDP1 no CPT 16.4µM, TDP1 cell CPT inconclusive
COc1ccc(OC)c(NC(=O)CN2CCC(C(=O)c3ccc(C)cc3)CC2)c1	DT40 TDP1 no CPT 21µM, D3 antag inconclusive, TDP1 cell CPT 26µM
Cc1ncc(C)c2c([N+](=O)[O-])cccc12	DT40 TDP1 no CPT 23µM, IL-1B inflam inh inconclusive
CC1CN(C(=O)CCC(=O)NCc2ccc(F)cc2)c2ccccc2S1 (centres undefined)	none
